The values that follow come from PubChem BioAssay (NCATS).

Values joined by “and” are separate entries in the source; they are usually repeats but may differ in a detail not shown here. Identical values can stand only once. Results filed as inconclusive are left out. A structure can be active in one record and inactive in another. A number with no mark means an inactive call. Active and inactive are the calls of the source. Calls follow the shape of the dose curve; as a rule, active = well fitted cell-killing curve with a large enough effect; inconclusive = small, poorly fitted or top-dose-only effect; inactive = flat fitted curve, though single readings scatter.
% is scaled to controls: 0 for no effect and ±100 for the full control effect.

This test is described as follows: Cellular viability qHTS for adrenocortical cancer (ACC) cell line SW-13 (AID 1963989). Also: nearly all actives have a fitted effect of over 65% in size.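 As to activity (max response): cells grown in serum-free medium with ITS supplement.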 As to conditions: SW-13 ACC cells viability, CellTiter-Glo, 48 h; activity (max response): hits give low values. From the text: PI: Naris Nilubol, MD Surgical Oncology Program, National Cancer Institute (NCI) National Institute of Health (NIH), Bethesda, Maryland Adrenocortical cancer (ACC) is a rare malignancy with poor survival outcomes and few treatment options. Currently, mitotane is the only FDA-approved therapy for ACC. Although adjuvant radiation therapy is rarely utilized, it has the potential to improve survival in select cases. Through a quantitative high-throughput drug screen (qHTS), we identified auranofin (AF), a thioredoxin reductase (TXNRD) inhibitor, as a promising candidate drug. This study aims to evaluate whether AF can enhance the efficacy of radiation therapy in the treatment of ACC. Two human ACC cell lines, SW-13 and NCI-H295R, were screened using the National Center for Advancing Translational Sciences (NCATS) Pharmaceutical Collection (NPC) and the Mechanism Interrogation PlatE (MIPE) library (~4,991 compounds). CellTiter-Glo (Cat # G7570, Promega, Madison, WI) was utilized to measure cell viability. Described herein are the results of the corresponding viability assay.
PROTOCOL TABLE (as described by Inglese J, Shamu CE and Guy RK. 2007) SEQUENCE No. (e.g., 1, 2, 3, etc.); […] (e.g., Cells, Incubation, Reagent, etc.); VALUE; DESCRIPTION. 1; Cells; 5 uL; white, solid-bottom, 1536-well tissue-culture treated plates. 2; Time; overnight culture at 37C with 5% CO2. 3; Compounds and control; 23 nL; Kalypsis pin tool (Wako USA) equipped with a 1536-well pin head to transfer to the assay plates. 4; Time; 48 hours; 37C with 5% CO2. 5; Reagent; 4 uL; CellTiter-Glo luminescent substrate mix. 6; Time; 20 min at room temperature. 7; Detection; Luminescence; ViewLux plate reader NOTES (numbers refer to Sequence numbers above) 1. SW13 cells were harvested from a T175 flask and resuspended in ITS-supplemented DMEM serum-free medium at a concentration of 300 000 cells/mL. Then 5 uL of resuspended cells were dispensed into each well of white, solid-bottom, 1536-well tissue-culture-treated plates using a multidrop combi dispenser. The plates were covered with stainless steel gasket lids. 2-3. The plates were cultured overnight at 37C with 5% CO2. Twenty-three nL of compounds (eight selected concentrations from the NPC / MIPE) or positive control (10 mM stock of bortezomib) in DMSO was transferred to each well of the assay plate using a pin tool (Kalypsys, San Diego, CA, USA). The final concentration of the compounds in the 5 uL assay volume ranged from 0.5 nM to 46 uM. 4-6. After 48 hours of incubation at 37C and 5% CO2, 4 uL of CellTilter-Glo luminescent substrate mix (Promega, Madison, WI, USA) was added to each well. Then the plates were incubated for 20 minutes at room temperature. 7. After incubation, luminescence was measured using a ViewLux plate reader (PerkinElmer, Waltham, MA, USA) with a clear filter was used to measure the number of metabolically competent cells. To determine compound activity in the qHTS assay, the titration-response data for each sample was plotted and modeled by a four-parameter logistic fit yielding IC50 and efficacy (maximal response) values. […] REFERENCES: Inglese J, Shamu CE and Guy RK, Reporting data from high throughput screening of small molecule libraries, Nature Chemical Biology, 2007, 3(8): 438-441. doi.org/10.1038/nchembio0807-438.
For `COc1cc(Nc2ncc3c(n2)-c2ccc(Cl)cc2C(c2c(F)cccc2OC)=NC3)ccc1C(=O)O`, the Potency is 31.6 µM (active).
The same measure, in the same setting: the value for `O=C(NCc1ccccc1)c1csc(Nc2ccncn2)n1` was 25.1 µM (active).
Turning to `C[C@@H](Oc1cc(-c2cnn(C3CCNCC3)c2)cnc1N)c1c(Cl)ccc(F)c1Cl`, the Potency was 3.55 µM (active).
Consider `COc1cc2c(cc1OC)CN(CCc1ccc(NC(=O)c3cc(OC)c(OC)cc3NC(=O)c3cnc4ccccc4c3)cc1)CC2`, for which the activity (max response) is -4.36%.
For the compound `N#CSCC(=O)O`, the activity (max response) was 4.51%.
`O=C1NC(=O)/C(=C/c2ccc(-c3ccc(F)cc3O)o2)S1`: the Potency was 28.2 µM (active).
`C[C@@H]1C[C@H]2[C@@H]3CCC4=CC(=O)C=C[C@]4(C)[C@@]3(F)[C@@H](O)C[C@]2(C)[C@@]1(O)C(=O)COC(=O)c1ccncc1`: the activity (max response) was -0.514%.
With `C[C@]12CCC(=O)C=C1C=C[C@@H]1[C@@H]2CC[C@@]2(C)[C@H]1CC[C@@]21CCC(=O)O1`, the activity (max response) is 8.87%.
On to `CCOC(=O)c1ncn2c1CN(C)C(=O)c1cc(F)ccc1-2`, for which the activity (max response) is 10.7% and 8.93%.
With `NC(=O)N/N=C/c1ccc([N+](=O)[O-])o1`, the Potency was 35.5 µM (active) and the activity (max response) is 4.16%.
With `COC(=O)c1ccc(O)cc1`, the activity (max response) was 11.5%.
On to `CN1CCN(CCCN2c3ccccc3Sc3ccc(C(F)(F)F)cc32)CC1`, for which the Potency was 20.6 µM (active) and 25.1 µM (active).
With `CCCCC(=O)OCC(=O)[C@H]1[C@H](C)C[C@H]2[C@@H]3C[C@H](F)C4=CC(=O)C=C[C@]4(C)[C@@]3(F)[C@@H](O)C[C@@]21C`, the activity (max response) is 5.4%.
For `COc1ccc2cc([C@H](C)C(=O)O)ccc2c1`, the activity (max response) was 13.9% and -10.9%.
The same measure, in the same setting: as for `COc1cc(O)c(C(=O)c2ccccc2)cc1S(=O)(=O)O`, the figure is 9.22%.
For `O=C(Nc1ccc2[nH]nc(-c3ccncc3)c2c1)[C@@H]1CCN(CC(=O)N2CCN(c3ccc(-c4ncccn4)cc3)CC2)C1`, the Potency is 4.47 µM (active).
For the compound `CCCCOCCOc1nc(-c2ccc(C(=O)O)c(F)c2)sc1C`, the activity (max response) is -9.17%.
The same measure, in the same setting: the value for `O=C(c1ccc(NS(=O)(=O)c2cccc3cccnc23)cc1)N1CCN(CC2CC2)CC1` was -19.6%.
As for `Cc1ccc(C(=O)N(CCCN)[C@@H](c2oc3cc(Cl)ccc3c(=O)c2Cc2ccccc2)C(C)C)cc1`, the Potency is 0.0141 µM (active).
In the case of `COC(=O)Nc1ccc(-c2nc(N3CCOCC3)c3cnn(C4CCN(Cc5cccnc5)CC4)c3n2)cc1`, the Potency was 12.6 µM (active).
Regarding `C=C[C@H]1CN2CC[C@H]1C[C@H]2[C@H](O)c1ccnc2ccc(OC)cc12`, the activity (max response) was -6.74%.
Same read-out and setting: as for `c1ccc(CNCCNCc2ccccc2)cc1`, the figure is -0.207%; as for `Cc1ccsc1C(=CCCN1CCC[C@@H](C(=O)O)C1)c1sccc1C`, 0.503% and 7.63%; as for `CC1(C)O[C@H]2CC(=O)OC[C@]23[C@H]2CC[C@@]4(C)[C@H](c5ccoc5)OC(=O)[C@H]5O[C@]54[C@]2(C)C(=O)C[C@@H]13`, 7.85%.
Take `c1cc(CN2CCCNCCNCCCNCC2)ccc1CN1CCCNCCNCCCNCC1`: the activity (max response) is -19.4%.
Take `COc1ccc2nc3cc(Cl)ccc3c(Nc3cc(CN4CCCC4)c(O)c(CN4CCCC4)c3)c2n1`: the Potency was 12.6 µM (active).
With `C[C@@H](O)[C@H]1C(=O)N2C(C(=O)O)=C(S[C@@H]3CN[C@H](C(=O)N(C)C)C3)[C@H](C)[C@H]12`, the activity (max response) was 7.3% and 9.96%.
The same measure, in the same setting: the value for `CC(=O)Nc1ccc(S(=O)(=O)Nc2ccc([N+](=O)[O-])cc2)cc1` was 3.97%; that for `Cc1c(C(C)C)c(=O)n(-c2ccccc2)n1C` was -5.23%.
For `CC(C)Nc1cccnc1N1CCN(C(=O)c2cc3cc(NS(C)(=O)=O)ccc3[nH]2)CC1`, the activity (max response) was -10.3%.
`C[N+]1(C)CCCC(OC(=O)C(O)(c2ccccc2)c2ccccc2)C1` (stereo not given): the activity (max response) is -0.325%.
Turning to `Cc1cn([C@H]2C=C[C@@H](CO)O2)c(=O)[nH]c1=O`, the activity (max response) was 4.28%.
The same measure, in the same setting: the value for `CCCn1c(=O)c2[nH]c(-c3cnn(Cc4cccc(C(F)(F)F)c4)c3)nc2n(CC)c1=O` was 6%; that for `CS(=O)(=O)c1ccc([C@@H](O)[C@@H](CO)NC(=O)C(Cl)Cl)cc1` was -8.84%; that for `C[C@]12CC[C@@H]3c4ccc(O)cc4CC[C@H]3[C@@H]1C[C@@H](O)[C@@H]2O` was -7.09%.
Regarding `CC(C)(C)c1nnc(NS(=O)(=O)c2ccccc2)s1`, the activity (max response) was 4.7%.
Turning to `CCOC(=O)C1=C[C@@H](OC(CC)CC)[C@H](NC(C)=O)[C@@H](N)C1`, the activity (max response) is 7.32%.
Take `CCN1CCC[C@H]1CNC(=O)c1cc(S(N)(=O)=O)ccc1OC`: the activity (max response) is 6.63%.
The same measure, in the same setting: the value for `CC(N)C12CC3CC(CC(C3)C1)C2` (stereo not given) was -5.6% and -7.27%.
